# Experimental data as given in PubChem BioAssay (NCI).
# Compounds without any hit were thinned out: in the full panel of roughly 79,000, 15% have a hit. Unmarked numbers belong to inactive results. Activity calls are given as the source filed them. No stated cut-off is given here; in the data, active means growth inhibition above about 70%; inactive means the rest.
# Experiments:
# [1] = NCI Yeast Anticancer Drug Screen. Data for the rad50 strain (AID 155);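 further: 0% = growth of vehicle-only cultures of the same strain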; details: S. cerevisiae rad50 strain growth inhibition, stronger effect = higher value
# In short: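 Cells are treated with compound, grown, and their growth is then scored against vehicle-only cultures of the same repair-deficient yeast strain.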
# [2] = NCI Yeast Anticancer Drug Screen. Data for the mec2-1 strain (AID 157); details: S. cerevisiae mec2-1 strain, stronger effect = higher value
# In short: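 Yeast mec2-1 mutant treated with compound. Readout: growth inhibition vs vehicle controls.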
# [3] = NCI Yeast Anticancer Drug Screen. Data for the sgs1 mgt1 strain (AID 161);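 further: 0% = growth of cultures given vehicle only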; details: S. cerevisiae sgs1 mgt1 strain, stronger effect = higher value
# In short: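 Test agents were incubated with a DNA-repair-mutant yeast strain. Growth was then read and compared against vehicle-treated controls.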
# [4] = NCI Yeast Anticancer Drug Screen. Data for the cln2 rad14 strain (AID 165);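 further: 0% = growth equal to vehicle treated cultures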; details: S. cerevisiae cln2 rad14 strain, stronger effect = higher value
# In short: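 cln2 rad14 yeast strain; compound exposure; growth inhibition read vs vehicle controls.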
# [5] = NCI Yeast Anticancer Drug Screen. Data for the bub3 strain (AID 167); details: S. cerevisiae bub3 mutant strain, stronger effect = higher value
# In short: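 Part of a panel of yeast mutants defective in DNA damage repair or cell cycle regulation. Each strain is grown with compound, and inhibition is calculated relative to solvent-treated cultures.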
# [6] = NCI Yeast Anticancer Drug Screen. Data for the mlh1 rad18 strain (AID 175); details: S. cerevisiae mlh1 rad18 strain growth inhibition, stronger effect = higher value
# In short: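 Yeast w/ defined DNA-repair lesions; compound exposure; growth vs vehicle controls → % inhibition.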
# [7] = at 5.0 µM (retest, dose inferred, filed as 0.5)
# [8] = at 50.0 µM (retest, dose inferred, filed as 5.0)
SMILES,"growth inhibition [1, 7]","growth inhibition [1, 8]",growth inhibition ([1]; at 50.0 µM),"growth inhibition [2, 7]","growth inhibition [2, 8]",growth inhibition ([2]; at 50.0 µM),"growth inhibition [3, 7]","growth inhibition [3, 8]",growth inhibition ([3]; at 50.0 µM),"growth inhibition [4, 7]","growth inhibition [4, 8]",growth inhibition ([4]; at 50.0 µM),"growth inhibition [5, 7]","growth inhibition [5, 8]",growth inhibition ([5]; at 50.0 µM),"growth inhibition [6, 7]","growth inhibition [6, 8]",growth inhibition ([6]; at 50.0 µM)
Clc1ccccc1N1CCN(c2c3c(nc4ccccc24)CCCCC3)CC1,-4%,89% (active),93.3% (active),11%,96% (active),95.8% (active),38%,96% (active),94% (active),-13%,91% (active),94.2% (active),-10%,92% (active),93.2% (active),42%,94% (active),95.6% (active)
CCC(=O)Oc1ccc(-c2ccccc2)cc1Cl,-3%,98% (active),97% (active),-3%,99% (active),98.2% (active),-2%,96% (active),97.5% (active),-2%,98% (active),96% (active),14%,99% (active),98.8% (active),0%,98% (active),98.2% (active)
SCCCCCCCCCCS,0%,98% (active),98.9% (active),0%,99% (active),99.4% (active),1%,89% (active),99% (active),4%,94% (active),87.3% (active),2%,99% (active),97.5% (active),-1%,96% (active),99.1% (active)
O=C(NCCCNCCCCNCCCNC(=O)c1cc(-c2ccccc2)nc2ccccc12)c1cc(-c2ccccc2)nc2ccccc12,49%,98% (active),90.2% (active),25%,99% (active),93.2% (active),34%,99% (active),92.8% (active),30%,98% (active),91.1% (active),33%,64%,92.2% (active),46%,99% (active),90% (active)
COc1cc2c(c(OC)c1OC)-c1ccc(SC)c(=O)cc1[C@@H](NC(=O)Oc1ccccc1)CC2,73% (active),31%,54%,24%,29%,-0.55%,-9%,9%,-2.45%,-12%,13%,1.65%,-8%,8%,0.9%,20%,43%,12.6%
CN(C)CCC(=O)c1ccco1,6%,85% (active),86.1% (active),13%,93% (active),94% (active),25%,87% (active),93.3% (active),10%,89% (active),93.5% (active),-3%,39%,70.2% (active),13%,92% (active),95.3% (active)
COc1ccc2c(c1)C(O)=C(CC=C(C)C)C(=O)C2=O,-2%,16%,26.8%,22%,46%,35%,27%,61%,20.2%,7%,1%,46.3%,8%,23%,4.1%,35%,79% (active),41.4%
COc1ccc(C2(O)c3ccccc3C(=O)C2c2ccccn2)cc1 (centres undefined),99% (active),10%,99% (active),98% (active),-5%,99% (active),98% (active),-1%,99.3% (active),97% (active),-1%,98.8% (active),99% (active),7%,99.3% (active),99% (active),4%,98.9% (active)
O=C(O)c1ccc(CSc2ccc(Cl)cc2)cc1,-4%,0%,52%,-2%,19%,10.4%,11%,36%,51.3%,-7%,-15%,36.7%,-6%,39%,18.7%,0%,17%,71.3% (active)
CN(C)c1ccc(C2(c3ccc(N(C)C)cc3)OC(=O)c3ccccc32)cc1,2%,-6%,26.6%,1%,-6%,14.2%,1%,-3%,14.5%,-5%,-26%,16.9%,60%,61%,82.6% (active),-9%,-40%,38.9%
COc1ccc(-c2cn(-c3ccccc3)c3ncnc(N)c23)cc1,5%,18%,24.1%,5%,23%,11.8%,10%,52%,79.5% (active),1%,0%,33.8%,2%,9%,-15.4%,-2%,14%,17.6%
COc1cc(OC)c(OC)cc1/C=C\c1nccc2ccccc12,1%,51%,92.9% (active),-3%,12%,92.5% (active),-4%,23%,93.7% (active),4%,0%,65.4%,-6%,-6%,91.3% (active),-3%,12%,94.2% (active)
C[C@H]1CC[C@@H]2[C@@H](C)[C@H]3[C@H](C[C@H]4[C@@H]5CC=C6C[C@@H](O)CC[C@]6(C)[C@H]5C[C@H](O)[C@]34C)N2C1,-6%,8%,-17.8%,19%,-7%,-45.2%,-3%,0%,-7.65%,16%,-2%,38.9%,1%,-6%,-47.1%,1%,7%,3%
Cc1cccc(C)c1N=Nc1c(C)nc(N)nc1-c1ccccc1,0%,88% (active),96.8% (active),12%,95% (active),96.4% (active),5%,96% (active),95.5% (active),-4%,90% (active),94.3% (active),-7%,93% (active),96.3% (active),-4%,91% (active),95.3% (active)
Nc1ccc(C(=O)Oc2cccccc2=O)cc1,3%,36%,82% (active),2%,32%,42.9%,7%,52%,91.5% (active),3%,20%,16.1%,-1%,32%,77.2% (active),4%,78% (active),95.4% (active)
CN(C)CC/[N+]([O-])=C(/c1ccccc1)C12CC3CC(CC(C3)C1)C2,-6%,6%,-16.6%,-1%,-1%,1.8%,14%,31%,16.9%,7%,-1%,17.1%,1%,3%,-1.9%,9%,25%,70.6% (active)
CC(=O)N(/C=C\c1sc2ccccc2[n+]1C)c1ccccc1,38%,96% (active),90.5% (active),27%,98% (active),87.5% (active),61%,89% (active),84% (active),33%,65%,89.8% (active),27%,98% (active),91.3% (active),54%,97% (active),90.6% (active)
O=C1C=CC(=O)N1CCc1ccccc1,-33%,97% (active),99.5% (active),-31%,98% (active),99.5% (active),-34%,98% (active),99.3% (active),-10%,98% (active),99.3% (active),-45%,98% (active),99.3% (active),-90%,97% (active),99.2% (active)
C/C(=N/NC(=O)c1ccccc1S(N)(=O)=O)C(CN1CCCCC1)C(C1=C(O)C2C=CC=CC2OC1=O)c1ccccc1 (centres undefined),41%,41%,89.7% (active),25%,25%,91.4% (active),19%,19%,91% (active),8%,8%,88.8% (active),31%,31%,88.8% (active),22%,22%,88% (active)
COc1ccc(CN2C(=O)C(Cl)=C(Cl)C2=O)c(OC)c1,-1%,50%,99.5% (active),4%,59%,99.7% (active),-2%,73% (active),99.6% (active),-4%,27%,99% (active),-2%,68%,99.5% (active),-2%,44%,99.5% (active)
C=C1C[C@H]2C=Nc3cc(OCCCOc4cc5c(cc4OC)C(=O)N4CC(=C)C[C@H]4C=N5)c(OC)cc3C(=O)N2C1,92% (active),95% (active),98.3% (active),94% (active),97% (active),98.7% (active),88% (active),94% (active),97.7% (active),92% (active),97% (active),98.3% (active),86% (active),95% (active),98.6% (active),92% (active),95% (active),98.7% (active)
N#Cc1c([N+](=O)[O-])cc(C(F)(F)F)cc1[N+](=O)[O-],92% (active),99% (active),99.5% (active),63%,100% (active),99.6% (active),68%,100% (active),99.5% (active),82% (active),99% (active),99.2% (active),92% (active),100% (active),99% (active),92% (active),99% (active),99.3% (active)
O=C1c2ccccc2C(=O)c2c(/C=C\N3CCCCC3)ccnc21,40%,86% (active),87.7% (active),27%,60%,92.4% (active),40%,99% (active),92.6% (active),38%,95% (active),90.7% (active),48%,98% (active),92.3% (active),37%,84% (active),90.6% (active)
O=C(CN1CCCC1)Nc1nc(-c2ccc(Cl)cc2)cs1,55%,69%,50.5%,37%,53%,35.7%,54%,87% (active),67.5%,39%,57%,48.3%,45%,88% (active),67.6%,65%,82% (active),64.2%
CC(C)c1ccc(CN(CCO)Cc2ccc(C(C)C)cc2)cc1,7%,84% (active),97.2% (active),3%,88% (active),75.6% (active),6%,95% (active),97.1% (active),7%,87% (active),77.3% (active),7%,97% (active),98.6% (active),8%,91% (active),81.8% (active)
CN(C)c1ccc(/C=N/N=C(/C#N)[S][Sn]([S]/C(C#N)=N/N=C/c2ccc(N(C)C)cc2)([c]2ccccc2)[c]2ccccc2)cc1,7%,95% (active),98.3% (active),1%,96% (active),96.5% (active),10%,92% (active),97.7% (active),0%,89% (active),95.9% (active),-19%,98% (active),95.7% (active),5%,96% (active),97.4% (active)
CC(=O)CCC(Br)(CCC(Br)(CCC(C)=O)[N+](=O)[O-])[N+](=O)[O-] (centres undefined),0%,13%,95.2% (active),8%,14%,90.5% (active),-5%,33%,81.8% (active),15%,29%,91.5% (active),11%,28%,79% (active),12%,22%,98.3% (active)
CC1(C)OC2COC3(CNO)OC(C)(C)OC3C2O1 (centres undefined),0%,-4%,22.5%,-1%,1%,32.6%,-7%,-2%,83.1% (active),-5%,8%,25.1%,3%,5%,63.9%,-10%,-2%,69.7%
